A number with no mark means an inactive call. The rule behind the calls is not given here. Positions of bridges follow the written chain, without caps; N, C: chain ends. Non-standard residues stand in square brackets, D forms with d. Residues, ends and D or L forms follow the SMILES beside them. *: point of attachment. Octanoyl(6-Me) = CCC(C)CCCCC(=O)*; Dab = NCC[CH](N)C(=O)O

The test concerns Aerobactin synthetase IucA (Klebsiella pneumoniae hvKP1). In words: IucA enzyme inhibition, primary screen, biochemical, Spectrum library (AID 1346200).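 Note: 100% = wells without compound and 0% = wells lacking enzyme.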 The settings on record: malachite green pyrophosphate, A620, at 8 µM, active compounds read low.
Consider `Cc1c(NC(=O)c2cccnc2)c(=O)n(-c2ccccc2)n1C`, for which the activity remaining was 85.4%.
The figure for `CC(=O)[C@H]1CCC2C3CC=C4C[C@@H](O)CC[C@]4(C)C3CC[C@@]21C` (some centres undefined) is 99.4%; for `CCN(CC)C(=O)c1cccc(C)c1` it is 112%; for `COc1ccccc1OCC(O)COC(N)=O` (centres undefined) it is 108%.
Next, `CN1CCC(OC(c2ccccc2)c2ccccc2)CC1`: 108%.
For `CC(=O)O[C@H]1CC[C@@]2(C)C(C[C@H](OC(C)=O)[C@@]3(C)C4=CC(=O)OC(c5ccoc5)[C@]4(C)CCC23)C1(C)C` (some centres undefined), the activity remaining is 119%.
For `CC(C)[C@H](N)C(=O)OCCOCn1cnc2c(=O)[nH]c(N)nc21`, the activity remaining was 122%.
The figure for `CC(=O)c1cc2c(cc1O)OC(C)(C)C=C2` is 96.6%; for `CCC(C)CCCCC(=O)NC(CCN)C(=O)NC(C(=O)NC(CCN)C(=O)NC1CCNC(=O)C(C(C)O)NC(=O)C(CCN)NC(=O)C(CCN)NC(=O)C(CC(C)C)NC(=O)C(Cc2ccccc2)NC(=O)C(CCN)NC1=O)C(C)O` (centres undefined) ({Octanoyl(6-Me)}-[Dab]T[Dab][Dab][Dab]FL[Dab][Dab]T; lactam 4-C; configuration not given here) it is 121%.
The figure for `COc1cc(OC)c2c(=O)c(O)c(-c3ccc(OC)c(OC)c3)oc2c1` is 107%.
Turning to `CC(=O)OC1CCC2(C)C3CC(=O)C4(C)C(CC5OC6(CCC(C)CO6)[C@@H](C)C54)C3CC[C@H]2C1` (some centres undefined), the activity remaining was 102%.
Next, `Oc1ccc2c(c1)OCC1c3cc4c(cc3OC21)OCO4` (centres undefined): 87.4%.
The figure for `C[C@]12C=CC(=O)C=C1CCC1C2[C@@H](O)C[C@@]2(C)C1CC[C@]2(O)C(=O)COC(=O)CCC(=O)O` (some centres undefined) is 111%.
Consider `COc1ccc(C(=O)c2ccccc2O)c(O)c1`, for which the activity remaining was 107%.
Next, `COc1cc(-c2coc3cc(O[C@@H]4O[C@H](CO)[C@@H](O)[C@H](O)[C@H]4O)c(OC)c(O)c3c2=O)cc(O)c1OC`: 120%; `C[C@]12CCC3c4ccc(O)cc4CCC3C1CC[C@@H]2O` (some centres undefined): 125%; `COc1ccc(CCC(=O)c2c(O)cc(O[C@@H]3O[C@H](CO)C(O)[C@H](O)C3O[C@@H]3O[C@@H](C)[C@H](O)[C@@H](O)[C@H]3O)cc2O)cc1O` (some centres undefined): 109%.
Next, `CCC(=O)OCC(=O)[C@@]1(OC(=O)CC)[C@H](C)CC2C3C([C@@H](O)C[C@@]21C)[C@@]1(C)C=CC(=O)C=C1C[C@H]3Cl` (some centres undefined): 106%.
In the case of `Cc1ccsc1/C=C/C1=NCCCN1C`, the activity remaining is 123%.
The figure for `O=C(/C=C/c1ccc(O)c(O)c1)O[C@@H]1C[C@](O)(C(=O)O)C[C@@H](O)[C@H]1O` is 103%; for `CC(=O)OCC(COC(C)=O)OC(C)=O` it is 126%; for `Cc1ncc(CO)c(CO)c1O` it is 102%.
Next, `C=C1C2CC[C@@]3(C)[C@H](c4ccoc4)OC(=O)C[C@]13O[C@H]1C[C@H](OC(C)=O)C(C)(C)[C@H](CC(=O)OC)[C@@]21C`: 98.7%.
Next, `CC(=O)[C@@]1(O)CCC2C3C[C@H](C)C4=CC(=O)C=CC4(C)[C@@]3(F)[C@@H](O)C[C@@]21C` (some centres undefined): 114%; `C#CCCCCCCCCCCCC(O)CC(O)CO` (centres undefined): 98.4%; `CC12CCC3C(=CCc4cc(O)ccc43)C1CCC2=O` (centres undefined): 108%.
As for `O=C(OC[C@H]1O[C@H](OC(=O)c2cc(O)c(O)c(OC(=O)c3cc(O)c(O)c(O)c3)c2)[C@H](OC(=O)c2cc(O)c(O)c(OC(=O)c3cc(O)c(O)c(O)c3)c2)[C@@H](OC(=O)c2cc(O)c(O)c(OC(=O)c3cc(O)c(O)c(O)c3)c2)[C@@H]1OC(=O)c1cc(O)c(O)c(OC(=O)c2cc(O)c(O)c(O)c2)c1)c1cc(O)c(O)c(OC(=O)c2cc(O)c(O)c(O)c2)c1`, the activity remaining was 100%.
The figure for `COc1ccc2cc([C@H](C)CO)ccc2c1` is 118%; for `C[C@]12CCC3c4ccc(O)cc4CCC3C1CCC2=O` (some centres undefined) it is 103%; for `COc1c(N2CCNC(C)C2)c(F)cc2c(=O)c(C(=O)O)cn(C3CC3)c12` (centres undefined) it is 123%.
As to `C[C@]12C=CC(=O)C=C1CCC1C2C(=O)C[C@@]2(C)C1CC[C@]2(O)C(=O)CO` (some centres undefined), the activity remaining is 101%.
The figure for `COC(=O)C1=CO[C@@H](O[C@@H]2O[C@H](CO)[C@@H](O)[C@H](O)[C@H]2O)[C@H]2C1C(=O)C[C@@H]2C` (some centres undefined) is 112%; for `CN(Cc1cnc2nc(N)nc(N)c2n1)c1ccc(C(=O)NC(CCC(=O)O)C(=O)O)cc1` (centres undefined) it is 121%.
The figure for `CC(C)CCCC(C)C1CCC2C3C[C@@H](O)[C@@]4(O)C[C@@H](O)CC[C@]4(C)C3CC[C@]12C` (some centres undefined) is 123%; for `CC(=O)O[C@H]1C[C@@H](OC(C)=O)C(C)(C)C2CC(=O)[C@]3(C)C(CC[C@@]4(C)[C@H](c5ccoc5)OC(=O)[C@H]5O[C@]543)[C@]21C` (some centres undefined) it is 107%; for `C[C@H]1[C@H](C)CC[C@]2(C(=O)O)CC[C@]3(C)C(=CCC4[C@@]5(C)C[C@@H](O)[C@H](O)[C@@](C)(CO)C5CC[C@]43C)[C@H]12` (some centres undefined) it is 102%.
The figure for `COc1cc(O)c(C)c(O)c1` is 112%; for `CO[C@]12C[C@@H](COC(=O)c3cncc(Br)c3)CN(C)[C@@H]1Cc1cn(C)c3cccc2c13` it is 108%.
As for `C[C@H]1[C@H](NC(=O)/C(=N/OC(C)(C)C(=O)O)c2csc(N)n2)C(=O)N1S(=O)(=O)O` (stereo in doubt), the activity remaining is 113%.

These data come from PubChem BioAssay.
